# Data taken from paper PMC7862700, “An all-to-all approach to the identification of sequence-specific readers for epigenetic DNA modifications on cytosine”.
# How the values were obtained:
# Test in all cases: DAPPL (digital affinity profiling via proximity ligation, sequencing); 10 mM Tris-HCl pH 7.5, 50 mM NaCl, 1 mM DTT, 4% glycerol, room temperature, 30 min; GST-TFs on glutathione beads, 16-mer random dsDNA library, 0.1% formaldehyde crosslink after washing; high values mean tight binding
# FLI1 = biological target: T1, FLI1 (Homo sapiens, UniProt Q01543 1-452); settings: protein: recombinant; tags: N-terminal GST; dsDNA, one strand shown
# T1 sequence: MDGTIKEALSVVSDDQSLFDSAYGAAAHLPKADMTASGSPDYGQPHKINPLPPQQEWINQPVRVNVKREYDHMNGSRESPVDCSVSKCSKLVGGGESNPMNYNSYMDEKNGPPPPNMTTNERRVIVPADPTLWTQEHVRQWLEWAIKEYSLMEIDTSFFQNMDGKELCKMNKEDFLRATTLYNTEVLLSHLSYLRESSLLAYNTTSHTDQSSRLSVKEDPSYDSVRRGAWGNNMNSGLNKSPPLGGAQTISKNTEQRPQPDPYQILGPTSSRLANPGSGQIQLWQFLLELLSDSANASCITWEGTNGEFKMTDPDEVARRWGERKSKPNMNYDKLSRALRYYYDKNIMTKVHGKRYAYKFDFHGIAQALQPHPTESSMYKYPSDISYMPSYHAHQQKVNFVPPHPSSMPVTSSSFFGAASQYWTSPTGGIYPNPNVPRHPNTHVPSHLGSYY
# Procedure, shortened: (§1)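 After expression in yeast as GST fusions, human transcription factors were bound to glutathione beads, DNA-barcoded and mixed with a tag-only sample. The pools were incubated with 200 nmole of a 16-mer random double-stranded DNA library in Tris/NaCl/DTT/glycerol buffer (30 min, room temperature), washed and crosslinked with 0.1% formaldehyde. Proximity ligation with BsaI/T4 ligase ran for 1 h at 37 °C, before PCR amplification and sequencing on an Illumina NextSeq500. Binding signal is a hexamer's read frequency for a factor divided by its frequency for the tag-only sample.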
# ELK1 = biological target: T2, ELK1 (Homo sapiens, UniProt P19419 1-428); settings: protein: recombinant; tags: N-terminal GST; dsDNA, one strand shown
# T2 sequence: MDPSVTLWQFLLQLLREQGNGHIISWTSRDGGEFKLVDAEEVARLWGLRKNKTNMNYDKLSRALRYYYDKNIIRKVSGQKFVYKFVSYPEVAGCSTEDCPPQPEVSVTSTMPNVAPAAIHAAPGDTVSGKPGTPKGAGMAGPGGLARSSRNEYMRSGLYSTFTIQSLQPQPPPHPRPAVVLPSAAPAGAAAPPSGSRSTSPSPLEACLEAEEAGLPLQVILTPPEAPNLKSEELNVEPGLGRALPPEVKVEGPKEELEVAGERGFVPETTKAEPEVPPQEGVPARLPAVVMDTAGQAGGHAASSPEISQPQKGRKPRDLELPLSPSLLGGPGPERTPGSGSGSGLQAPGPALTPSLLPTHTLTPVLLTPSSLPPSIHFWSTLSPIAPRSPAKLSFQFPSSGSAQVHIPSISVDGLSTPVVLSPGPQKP
# Procedure, shortened: as §1
# GABPA = biological target: T3, GABPA (Homo sapiens, UniProt Q06546 1-454); settings: protein: recombinant; tags: N-terminal GST; dsDNA, one strand shown
# T3 sequence: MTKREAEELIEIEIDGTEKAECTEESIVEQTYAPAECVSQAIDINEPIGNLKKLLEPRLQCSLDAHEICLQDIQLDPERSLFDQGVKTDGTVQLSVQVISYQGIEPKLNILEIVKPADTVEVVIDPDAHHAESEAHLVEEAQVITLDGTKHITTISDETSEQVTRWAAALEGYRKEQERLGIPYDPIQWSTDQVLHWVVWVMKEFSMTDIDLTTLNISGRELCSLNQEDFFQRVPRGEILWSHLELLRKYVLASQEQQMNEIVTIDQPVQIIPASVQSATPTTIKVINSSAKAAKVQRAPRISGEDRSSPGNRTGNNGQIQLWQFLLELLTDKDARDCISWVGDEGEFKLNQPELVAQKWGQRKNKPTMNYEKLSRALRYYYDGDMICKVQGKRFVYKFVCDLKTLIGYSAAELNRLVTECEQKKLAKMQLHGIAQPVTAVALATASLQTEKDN
# Procedure, shortened: as §1
# ERG = biological target: T4, ERG (Homo sapiens, UniProt P11308 1-479); settings: protein: recombinant; tags: N-terminal GST; dsDNA, one strand shown
# T4 sequence: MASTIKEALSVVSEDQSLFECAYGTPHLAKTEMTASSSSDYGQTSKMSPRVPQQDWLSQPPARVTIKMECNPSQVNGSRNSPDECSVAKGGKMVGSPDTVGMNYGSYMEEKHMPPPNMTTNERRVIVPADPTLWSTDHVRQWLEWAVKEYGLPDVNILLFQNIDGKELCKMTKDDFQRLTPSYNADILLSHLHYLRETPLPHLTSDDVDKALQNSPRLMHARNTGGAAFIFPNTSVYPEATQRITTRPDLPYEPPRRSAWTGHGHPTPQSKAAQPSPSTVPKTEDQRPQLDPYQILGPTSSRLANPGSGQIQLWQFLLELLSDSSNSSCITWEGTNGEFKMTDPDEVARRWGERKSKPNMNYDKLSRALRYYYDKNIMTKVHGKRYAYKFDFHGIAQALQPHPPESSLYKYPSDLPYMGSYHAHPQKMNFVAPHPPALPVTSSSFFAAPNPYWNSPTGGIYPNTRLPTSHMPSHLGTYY
# Procedure, shortened: as §1
# ELF1 = ELF1 (Homo sapiens, UniProt P32519 1-619); settings: protein: recombinant; tags: N-terminal GST; dsDNA, one strand shown
# Chain of ELF1 (P32519 whole entry): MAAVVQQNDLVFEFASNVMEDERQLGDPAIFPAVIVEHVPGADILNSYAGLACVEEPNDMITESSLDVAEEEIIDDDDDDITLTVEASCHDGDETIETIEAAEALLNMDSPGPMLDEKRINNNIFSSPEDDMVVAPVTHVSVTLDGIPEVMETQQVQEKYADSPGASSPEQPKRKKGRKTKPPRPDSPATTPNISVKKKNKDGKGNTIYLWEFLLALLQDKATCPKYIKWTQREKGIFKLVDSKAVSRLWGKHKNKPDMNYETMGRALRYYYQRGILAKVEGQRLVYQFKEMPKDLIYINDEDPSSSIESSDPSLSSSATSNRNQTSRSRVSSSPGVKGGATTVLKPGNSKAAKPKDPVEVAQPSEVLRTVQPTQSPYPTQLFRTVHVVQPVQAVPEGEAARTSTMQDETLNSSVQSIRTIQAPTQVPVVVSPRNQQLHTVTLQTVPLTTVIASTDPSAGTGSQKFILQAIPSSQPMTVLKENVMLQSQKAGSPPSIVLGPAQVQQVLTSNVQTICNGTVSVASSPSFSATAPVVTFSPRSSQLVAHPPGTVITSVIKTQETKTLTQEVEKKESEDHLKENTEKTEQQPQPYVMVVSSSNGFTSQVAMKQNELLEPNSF
# Procedure, shortened: as §1
# EHF = biological target: T5, EHF (Homo sapiens, UniProt Q9NZC4 1-300); settings: protein: recombinant; tags: N-terminal GST; dsDNA, one strand shown
# T5 sequence: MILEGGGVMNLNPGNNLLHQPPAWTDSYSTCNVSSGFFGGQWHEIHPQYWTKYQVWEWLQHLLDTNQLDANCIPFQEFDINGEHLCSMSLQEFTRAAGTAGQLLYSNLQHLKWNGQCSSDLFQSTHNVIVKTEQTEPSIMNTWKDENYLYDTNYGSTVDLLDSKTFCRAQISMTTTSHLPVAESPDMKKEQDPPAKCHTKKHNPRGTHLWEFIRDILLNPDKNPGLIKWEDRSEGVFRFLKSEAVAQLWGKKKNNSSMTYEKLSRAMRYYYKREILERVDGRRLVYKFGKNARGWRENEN
# Procedure, shortened: as §1
# SPI1 = SPI1 (Homo sapiens, UniProt P17947 1-270); settings: protein: recombinant; tags: N-terminal GST; dsDNA, one strand shown
# Procedure, shortened: as §1
# SPIB = SPIB (Homo sapiens, UniProt Q01892 1-262); settings: protein: recombinant; tags: N-terminal GST; dsDNA, one strand shown
# Chain of SPIB (Q01892 whole entry): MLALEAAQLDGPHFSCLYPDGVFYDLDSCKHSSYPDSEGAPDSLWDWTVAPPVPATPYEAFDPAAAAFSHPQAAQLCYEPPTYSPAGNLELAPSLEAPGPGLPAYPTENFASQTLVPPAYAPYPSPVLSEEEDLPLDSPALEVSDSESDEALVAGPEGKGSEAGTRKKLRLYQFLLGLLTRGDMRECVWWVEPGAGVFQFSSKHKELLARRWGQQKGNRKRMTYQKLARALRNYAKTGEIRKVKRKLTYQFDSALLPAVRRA
# Procedure, shortened: as §1
# ELK3 = biological target: T6, ELK3 (Homo sapiens, UniProt P41970 1-407); settings: protein: recombinant; tags: N-terminal GST; dsDNA, one strand shown
# T6 sequence: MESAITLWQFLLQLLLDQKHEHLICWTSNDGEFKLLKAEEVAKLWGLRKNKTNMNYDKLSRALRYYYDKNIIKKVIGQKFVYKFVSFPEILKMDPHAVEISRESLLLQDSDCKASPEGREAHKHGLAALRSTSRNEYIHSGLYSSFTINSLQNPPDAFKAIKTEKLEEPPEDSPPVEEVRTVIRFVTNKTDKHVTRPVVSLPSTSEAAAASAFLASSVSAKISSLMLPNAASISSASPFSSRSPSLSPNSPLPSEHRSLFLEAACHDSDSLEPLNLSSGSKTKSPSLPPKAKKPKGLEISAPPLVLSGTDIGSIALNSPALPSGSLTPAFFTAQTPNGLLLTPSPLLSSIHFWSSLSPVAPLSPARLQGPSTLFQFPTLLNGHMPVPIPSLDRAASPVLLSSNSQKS
# Procedure, shortened: as §1
# FEV = biological target: T7, FEV (Homo sapiens, UniProt Q99581 1-238); settings: protein: recombinant; tags: N-terminal GST; dsDNA, one strand shown
# T7 sequence: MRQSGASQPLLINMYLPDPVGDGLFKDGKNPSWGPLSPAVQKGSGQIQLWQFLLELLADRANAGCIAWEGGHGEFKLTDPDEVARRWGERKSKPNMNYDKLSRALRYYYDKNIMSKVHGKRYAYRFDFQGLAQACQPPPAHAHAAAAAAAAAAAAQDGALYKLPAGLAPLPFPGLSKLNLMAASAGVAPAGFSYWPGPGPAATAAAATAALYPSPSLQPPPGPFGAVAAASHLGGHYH
# Procedure, shortened: as §1
# ETV5 = ETV5 (Homo sapiens, UniProt P41161 1-510); settings: protein: recombinant; tags: N-terminal GST; dsDNA, one strand shown
# Chain of ETV5 (P41161 whole entry): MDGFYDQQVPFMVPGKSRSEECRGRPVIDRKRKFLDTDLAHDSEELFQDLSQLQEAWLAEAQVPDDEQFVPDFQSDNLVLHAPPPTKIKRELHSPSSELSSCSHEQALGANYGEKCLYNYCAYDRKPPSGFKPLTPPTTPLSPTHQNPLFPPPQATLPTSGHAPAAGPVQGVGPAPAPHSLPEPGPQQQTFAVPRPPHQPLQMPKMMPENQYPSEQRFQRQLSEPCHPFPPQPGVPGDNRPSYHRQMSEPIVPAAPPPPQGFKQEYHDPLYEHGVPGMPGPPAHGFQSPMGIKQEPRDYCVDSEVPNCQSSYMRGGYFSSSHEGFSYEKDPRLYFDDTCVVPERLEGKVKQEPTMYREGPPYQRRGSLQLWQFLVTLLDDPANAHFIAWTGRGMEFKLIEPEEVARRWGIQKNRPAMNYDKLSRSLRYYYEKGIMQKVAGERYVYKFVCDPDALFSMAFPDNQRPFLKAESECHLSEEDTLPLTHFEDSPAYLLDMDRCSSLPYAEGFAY
# Procedure, shortened: as §1
# HSF1 = HSF1 (Homo sapiens, UniProt Q00613 1-529); settings: protein: recombinant; tags: N-terminal GST; chain copies: 3; dsDNA, one strand shown
# Chain of HSF1 (Q00613 whole entry): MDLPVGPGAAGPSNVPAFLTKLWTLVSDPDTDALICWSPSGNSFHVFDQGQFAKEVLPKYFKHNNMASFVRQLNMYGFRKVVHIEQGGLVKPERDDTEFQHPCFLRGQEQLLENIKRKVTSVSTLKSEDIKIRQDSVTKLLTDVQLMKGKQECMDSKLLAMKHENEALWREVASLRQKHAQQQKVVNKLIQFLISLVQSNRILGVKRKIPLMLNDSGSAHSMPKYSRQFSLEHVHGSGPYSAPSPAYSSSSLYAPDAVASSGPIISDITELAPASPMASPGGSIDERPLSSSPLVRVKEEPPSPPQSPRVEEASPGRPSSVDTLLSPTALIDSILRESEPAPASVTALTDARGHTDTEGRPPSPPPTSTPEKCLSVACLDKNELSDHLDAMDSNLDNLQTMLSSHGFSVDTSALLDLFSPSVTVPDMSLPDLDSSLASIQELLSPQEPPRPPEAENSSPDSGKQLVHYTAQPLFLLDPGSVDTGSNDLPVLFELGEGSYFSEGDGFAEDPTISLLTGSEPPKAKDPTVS
# Procedure, shortened: as §1
# SPIC = biological target: T8, SPIC (Homo sapiens, UniProt Q8N5J4 1-248); settings: protein: recombinant; tags: N-terminal GST; dsDNA, one strand shown
# T8 sequence: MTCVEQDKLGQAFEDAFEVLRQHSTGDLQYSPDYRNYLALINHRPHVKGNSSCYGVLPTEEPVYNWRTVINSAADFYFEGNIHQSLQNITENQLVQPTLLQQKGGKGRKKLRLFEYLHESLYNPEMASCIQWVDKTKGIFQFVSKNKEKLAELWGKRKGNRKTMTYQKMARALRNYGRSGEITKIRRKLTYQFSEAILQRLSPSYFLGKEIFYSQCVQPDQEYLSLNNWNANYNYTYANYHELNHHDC
# Procedure, shortened: as §1
# ELF4 = ELF4 (Homo sapiens, UniProt Q99607 1-663); settings: protein: recombinant; tags: N-terminal GST; dsDNA, one strand shown
# Chain of ELF4 (Q99607 whole entry): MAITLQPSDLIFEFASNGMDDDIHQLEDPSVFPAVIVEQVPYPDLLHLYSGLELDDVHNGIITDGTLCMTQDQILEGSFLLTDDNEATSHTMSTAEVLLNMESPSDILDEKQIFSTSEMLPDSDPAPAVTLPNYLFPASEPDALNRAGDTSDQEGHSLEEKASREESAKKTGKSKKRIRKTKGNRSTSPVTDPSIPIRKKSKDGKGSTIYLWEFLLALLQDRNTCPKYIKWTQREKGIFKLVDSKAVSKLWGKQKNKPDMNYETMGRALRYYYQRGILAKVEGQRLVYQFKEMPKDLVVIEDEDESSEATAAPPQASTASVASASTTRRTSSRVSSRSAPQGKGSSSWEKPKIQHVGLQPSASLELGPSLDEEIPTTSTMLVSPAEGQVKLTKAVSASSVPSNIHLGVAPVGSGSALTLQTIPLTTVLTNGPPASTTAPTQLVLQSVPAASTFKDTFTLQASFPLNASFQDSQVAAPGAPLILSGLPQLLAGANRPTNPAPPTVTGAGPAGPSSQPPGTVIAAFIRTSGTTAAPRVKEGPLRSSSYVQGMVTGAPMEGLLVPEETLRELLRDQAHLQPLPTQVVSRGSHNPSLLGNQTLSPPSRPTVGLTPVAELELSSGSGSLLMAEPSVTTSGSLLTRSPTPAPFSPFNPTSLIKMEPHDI
# Procedure, shortened: as §1
# ELK4 = biological target: T9, ELK4 (Homo sapiens, UniProt P28324-2 1-405); settings: protein: recombinant; tags: N-terminal GST; dsDNA, one strand shown
# T9 sequence: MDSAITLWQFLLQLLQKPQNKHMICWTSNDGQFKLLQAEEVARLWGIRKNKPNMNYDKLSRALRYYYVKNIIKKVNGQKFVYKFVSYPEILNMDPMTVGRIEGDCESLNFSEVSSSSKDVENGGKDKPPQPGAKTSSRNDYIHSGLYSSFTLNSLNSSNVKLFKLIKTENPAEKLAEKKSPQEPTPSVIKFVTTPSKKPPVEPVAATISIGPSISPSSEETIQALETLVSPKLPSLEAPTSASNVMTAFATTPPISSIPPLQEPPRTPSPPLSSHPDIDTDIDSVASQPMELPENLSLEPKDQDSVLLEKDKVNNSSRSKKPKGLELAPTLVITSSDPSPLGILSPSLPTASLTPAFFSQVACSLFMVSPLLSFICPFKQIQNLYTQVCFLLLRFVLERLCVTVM
# Procedure, shortened: as §1
# ETV2 = biological target: T10, ETV2 (Homo sapiens, UniProt O00321 1-342); settings: protein: recombinant; tags: N-terminal GST; dsDNA, one strand shown
# T10 sequence: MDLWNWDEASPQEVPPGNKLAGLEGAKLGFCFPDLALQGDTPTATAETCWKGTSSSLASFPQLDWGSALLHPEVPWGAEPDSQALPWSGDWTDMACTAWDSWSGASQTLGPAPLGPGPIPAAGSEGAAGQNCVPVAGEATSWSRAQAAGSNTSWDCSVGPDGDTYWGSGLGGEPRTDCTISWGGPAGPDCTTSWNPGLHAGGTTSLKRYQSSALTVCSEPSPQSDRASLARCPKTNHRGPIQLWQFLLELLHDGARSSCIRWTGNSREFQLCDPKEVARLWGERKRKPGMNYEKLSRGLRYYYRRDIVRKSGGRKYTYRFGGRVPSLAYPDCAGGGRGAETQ
# Procedure, shortened: as §1
# ELF3 = biological target: T11, ELF3 (Homo sapiens, UniProt P78545 1-371); settings: protein: recombinant; tags: N-terminal GST; dsDNA, one strand shown
# T11 sequence: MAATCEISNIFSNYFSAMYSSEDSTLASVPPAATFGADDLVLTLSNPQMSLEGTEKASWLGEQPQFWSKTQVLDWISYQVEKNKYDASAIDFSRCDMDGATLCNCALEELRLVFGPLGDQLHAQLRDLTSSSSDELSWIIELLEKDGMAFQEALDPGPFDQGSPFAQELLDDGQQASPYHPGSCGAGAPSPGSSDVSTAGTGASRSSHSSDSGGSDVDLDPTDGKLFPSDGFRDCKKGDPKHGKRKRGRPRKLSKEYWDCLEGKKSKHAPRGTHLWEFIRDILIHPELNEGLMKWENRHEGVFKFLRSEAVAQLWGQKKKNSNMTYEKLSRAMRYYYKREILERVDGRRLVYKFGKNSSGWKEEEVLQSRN
# Procedure, shortened: as §1
# CRX = CRX (Homo sapiens, UniProt O43186 1-299); settings: protein: recombinant; tags: N-terminal GST; dsDNA, one strand shown
# Chain of CRX (O43186 whole entry): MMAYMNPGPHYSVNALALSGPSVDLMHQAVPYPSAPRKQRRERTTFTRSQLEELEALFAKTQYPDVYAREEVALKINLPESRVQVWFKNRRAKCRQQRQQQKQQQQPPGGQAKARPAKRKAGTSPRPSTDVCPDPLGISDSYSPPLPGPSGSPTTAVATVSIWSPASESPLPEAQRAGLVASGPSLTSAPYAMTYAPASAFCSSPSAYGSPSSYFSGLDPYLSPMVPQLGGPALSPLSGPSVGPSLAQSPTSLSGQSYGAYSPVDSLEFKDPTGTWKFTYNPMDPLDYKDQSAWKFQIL
# Procedure, shortened: as §1
# ETV1 = ETV1 (Homo sapiens, UniProt P50549 1-477); settings: protein: recombinant; tags: N-terminal GST; dsDNA, one strand shown
# Chain of ETV1 (P50549 whole entry): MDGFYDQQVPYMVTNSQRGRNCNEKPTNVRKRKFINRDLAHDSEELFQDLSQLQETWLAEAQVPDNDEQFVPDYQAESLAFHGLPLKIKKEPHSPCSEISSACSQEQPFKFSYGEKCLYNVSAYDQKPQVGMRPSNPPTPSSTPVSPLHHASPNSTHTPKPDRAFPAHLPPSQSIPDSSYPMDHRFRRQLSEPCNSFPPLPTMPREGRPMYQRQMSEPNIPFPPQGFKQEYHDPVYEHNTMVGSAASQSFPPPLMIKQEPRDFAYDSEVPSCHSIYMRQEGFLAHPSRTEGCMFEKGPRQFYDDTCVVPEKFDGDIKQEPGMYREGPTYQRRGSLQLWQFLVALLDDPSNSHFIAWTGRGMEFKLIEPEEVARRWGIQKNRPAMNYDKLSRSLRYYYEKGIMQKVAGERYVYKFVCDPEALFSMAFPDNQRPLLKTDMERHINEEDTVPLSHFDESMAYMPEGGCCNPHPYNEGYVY
# Procedure, shortened: as §1
sequence,measurement,setting,value
ACATGC,binding signal,FLI1,"1.31 fold enrichment (6-mer frequency, TF over GST control)"
same,binding signal,ELK1,"1.2 fold enrichment (6-mer frequency, TF over GST control)"
same,binding signal,GABPA,"1.33 fold enrichment (6-mer frequency, TF over GST control)"
same,binding signal,ERG,"1.24 fold enrichment (6-mer frequency, TF over GST control)"
same,binding signal,ELF1,"1.36 fold enrichment (6-mer frequency, TF over GST control)"
same,binding signal,EHF,"1.24 fold enrichment (6-mer frequency, TF over GST control)"
same,binding signal,SPI1,"1.19 fold enrichment (6-mer frequency, TF over GST control)"
same,binding signal,SPIB,"1.2 fold enrichment (6-mer frequency, TF over GST control)"
same,binding signal,ELK3,"1.34 fold enrichment (6-mer frequency, TF over GST control)"
same,binding signal,FEV,"1.3 fold enrichment (6-mer frequency, TF over GST control)"
same,binding signal,ETV5,"1.25 fold enrichment (6-mer frequency, TF over GST control)"
same,binding signal,HSF1,"1.1 fold enrichment (6-mer frequency, TF over GST control)"
same,binding signal,SPIC,"1.27 fold enrichment (6-mer frequency, TF over GST control)"
same,binding signal,ELF4,"1.26 fold enrichment (6-mer frequency, TF over GST control)"
same,binding signal,ELK4,"1.2 fold enrichment (6-mer frequency, TF over GST control)"
same,binding signal,ETV2,"1.44 fold enrichment (6-mer frequency, TF over GST control)"
same,binding signal,ELF3,"1.28 fold enrichment (6-mer frequency, TF over GST control)"
same,binding signal,CRX,"1.03 fold enrichment (6-mer frequency, TF over GST control)"
same,binding signal,ETV1,"1.3 fold enrichment (6-mer frequency, TF over GST control)"
